In all, about 16,000 compounds went through this assay and about 5,800 (36%) were called active. Another 23% or so got no clear call; they are omitted. Calls come from the whole dose curve; as a rule, active = well fitted curve in the direction sought with a large enough effect; inconclusive = small, poorly fitted or top-dose-only effect, or effect the other way; inactive = no such curve, though single readings can be large or run the other way. The list shows a part of the results.
% is set by controls: 0 for no effect and ±100 for the full control effect.

The target in the experiment is Cytochrome P450 2C19 (Homo sapiens) (UniProt P33261). Nature of the experiment: Cytochrome panel assay with activity outcomes. The following applies: recombinant CYP, pro-luciferin dealkylation, luminescence, p450-cyp2c19; series mostly up to 57.1 µM.
Cytochrome P450 2C19 (Homo sapiens), sequence (P33261 whole entry, looked up): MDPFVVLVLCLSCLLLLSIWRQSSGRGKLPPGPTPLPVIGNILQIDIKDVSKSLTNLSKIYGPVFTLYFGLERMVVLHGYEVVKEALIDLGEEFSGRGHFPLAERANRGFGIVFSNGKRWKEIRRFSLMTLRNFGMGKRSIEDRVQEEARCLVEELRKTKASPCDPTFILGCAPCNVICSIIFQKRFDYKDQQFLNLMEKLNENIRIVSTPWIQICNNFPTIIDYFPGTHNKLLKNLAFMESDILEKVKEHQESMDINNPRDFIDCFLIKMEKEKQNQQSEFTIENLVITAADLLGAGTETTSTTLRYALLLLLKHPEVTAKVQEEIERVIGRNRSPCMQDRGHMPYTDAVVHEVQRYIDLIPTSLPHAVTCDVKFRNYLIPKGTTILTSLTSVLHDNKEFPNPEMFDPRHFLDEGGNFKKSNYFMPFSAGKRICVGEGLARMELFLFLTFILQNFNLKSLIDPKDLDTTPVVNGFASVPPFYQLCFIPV
One may read the AC50 as the concentration at which the activity in the assay is half-maximal. For the compound `CCCN[C@@H](C)C(=O)Nc1ccccc1C`, the AC50 result is “inactive”. On the same count and under the same terms, under `N#Cc1cccc(-c2cc(NCc3cccs3)ncn2)c1` stands 10 µM (active); under `CCOc1ccc(CN(C(=O)c2oc3ccccc3c2C)C2CCS(=O)(=O)C2)cc1` (stereo not given), 1.41 µM (active); under `CCNc1ncc2nc(-c3ccc(Cl)cc3)c(=O)n(C)c2n1`, “inactive”.

As to `CCCC(=O)Nc1nc(-c2ccc3c(c2)CCN3S(C)(=O)=O)cs1`, the AC50 entry was “inactive”. Still for that read-out and setting: next, `COc1ccc(CNc2cc(-c3cccnc3)ncn2)c(OC)c1`: “inactive”. Regarding `C/C(CCN1CCCCc2nc(C)c(C)cc21)=N\O[C@@H](C)c1cc(-c2c(C)cc(C)cc2C)no1`, the activity, negative = inhibition was -41.4% [at 11.4 µM] (inactive).

For `O=C1[C@H]2[C@H]3[C@H](O)[C@H](O)C/C(=N/OC[C@@H](O)COCc4ccco4)[C@H]3CC[C@@H]2C(=O)N1C[C@@H]1CCCO1`, the activity, negative = inhibition is -12.6% [at 11.4 µM] (inactive). Regarding `CC(=O)OC[C@@H]1O[C@H](C/C=N\O[C@@H](C)c2cc(-c3c(C)cc(C)cc3C)no2)C=C[C@@H]1OC(C)=O`, the activity, negative = inhibition was -35.1% [at 11.4 µM] (inactive). On to `O=C(c1ccccc1)C1CN(c2ccccc2)CC1c1ccc(Cl)cc1` (stereo not given), for which the AC50 is 3.98 µM (active).

Turning to `N[C@H](C(=O)O)[C@@H]1[C@@H](C(=O)O)C1(F)F`, the AC50 entry was “inactive”. On to `CCCN(CCC)S(=O)(=O)c1ccc(C(=O)O)cc1`, for which the activity, negative = inhibition was 15.8% [at 25.6 µM] (inactive). Same read-out and setting: under `O=C(O)c1cccnc1` stands 6.1% [at 25.6 µM] (inactive).

Take `CN1CCN(c2cc(-c3ccc(N(C)C)cc3)ncn2)CC1`: the AC50 result is “inactive”. On the same count and under the same terms, next, `CCCCCCCCn1cc(C(C)=O)c(=O)[nH]c1=O`: 17.8 µM (active).

As for `O=C(Nc1ccccc1)N1CCCC2(CCNCC2)C1`, the AC50 entry is “inactive”. The same measure, in the same setting: next, `Cc1ccc(C(=O)NC(=S)Nc2ccc(S(=O)(=O)N3CCN(C)CC3)cc2)cc1`: 15.8 µM (active).

Consider `C#CCCCO/N=C1/C[C@@H](O)[C@@H](O)[C@@H]2[C@@H]3C(=O)N([C@@H](C)c4ccccc4)C(=O)[C@H]3CC[C@@H]12`, for which the activity, negative = inhibition is -27.9% [at 11.4 µM] (inactive). In the case of `Oc1cc2c(c(Cl)c1O)CCNC[C@H]2c1ccccc1`, the AC50 entry was “inactive”. In the case of `CC(C)(C)n1ncc2c(=O)n(CC(=O)NCc3ccccc3Cl)cnc21`, the concentration at half-maximal activity (AC50) was 14.1 µM (active).

For the compound `Cc1cc(C(C)(C)CC(C)(C)C)ccc1OCCOCC[N+](C)(C)Cc1ccccc1`, the AC50 result was “inactive”. Consider `COC(=O)c1scc(C)c1NC(=O)Cc1ccccc1`, for which the half-maximal activity concentration (AC50) was 15.8 µM (active).

Regarding `Cc1ccc(CSc2nnc3c(n2)OC2(Nc4ccccc4-3)C(=O)Nc3ccc(F)cc32)cc1` (stereo not given), the AC50 was 10 µM (active). `COc1ccccc1N1CCN(CCCCNS(=O)(=O)c2cccc3c(N(C)C)cccc23)CC1`: the half-maximal activity concentration (AC50) was 0.501 µM (active). On to `O=c1ccnc(SCc2ccc(Cl)cc2)[nH]1`, for which the activity, negative = inhibition was -32.7% [at 11.4 µM] (inactive). Turning to `O=C(Nc1ccc2ccccc2c1)[C@@H]1C[C@H]1[C@@H](NP(=O)(c1ccccc1)c1ccccc1)c1ccccc1`, the AC50 result is “inactive”.

Consider `COCC(=O)N1CCC[C@@]2(CCN(Cc3ccc(C#N)cc3)C2)C1`, for which the AC50 result was “inactive”. Still for that read-out and setting: next, `Cc1ccc(NCCC(=O)c2ccc(Cl)cc2)cc1`: 1.41 µM (active); `COc1ccc(NC(=O)CSc2nc3ccccc3cc2Cc2ccccc2)cc1`: 0.0282 µM (active). The same measure, in the same setting: under `O=C(Nc1ccccc1)N1CCCC2(CCN(C(=O)c3ccco3)CC2)C1` stands “inactive”. On the same count and under the same terms, next, `COc1ccc(N=C2S/C(=C\c3ccc(C)s3)C(=O)N2CC(C)C)cc1`: “inactive”; `Cc1ccc(-n2c(=O)[nH]cc(C(=O)N3CCc4ccccc43)c2=O)cc1`: “inactive”; `Cc1ccc(S(=O)(=O)/C=C\C#N)cc1`: 5.01 µM (active). Take `Nc1nc(=O)c2[nH]cnc2n1O`: the activity, negative = inhibition is -10.6% [at 11.4 µM] (inactive). On to `CC(N)=NCc1cccc(CN)c1`, for which the AC50 entry is “inactive”. Same read-out and setting: under `CCC1C(=O)OCC1Cc1cncn1C` (stereo not given) stands 7.94 µM (active).

`O=C(N/N=C/c1c(Nc2cccc(C(F)(F)F)c2)nc2ccccn2c1=O)c1ccccc1`: the AC50 was 7.08 µM (active). With `Cc1ccc(C(CC(N)=O)c2ccco2)cc1` (stereo not given), the concentration at half-maximal activity (AC50) is 14.1 µM (active).

As for `CC(=O)N1CCC[C@@]2(CCN(c3ncccn3)C2)C1`, the AC50 result is “inactive”.

On to `CN1CCN2c3ncccc3Cc3ccccc3C2C1` (stereo not given), for which the concentration at half-maximal activity (AC50) was 0.0501 µM (active). Same read-out and setting: under `N#Cc1ccc(C(c2nnnn2Cc2ccccc2)N2CCCC2)cc1` (stereo not given) stands 11.2 µM (active); under `COc1ccc(C(=O)N2CCC3(CCCN(Cc4ccccc4OC)C3)CC2)cc1`, “inactive”.

Consider `COc1cccc(/C=N/NC(=O)c2c(-c3ccccc3)noc2C)c1`, for which the half-maximal activity concentration (AC50) was 2 µM (active). For the compound `Cc1ccccc1OC/C(O)=C(\C#N)c1nc2ccccc2[nH]1`, the AC50 entry is “inactive”. Still for that read-out and setting: next, `CCOc1c(OC(C)=O)ccc(/C=C/c2ccc3cccc(OC(C)=O)c3n2)c1[N+](=O)[O-]`: 10 µM (active); `CCSc1ncnc2c1sc1nc(-c3ccco3)c3c(c12)CC(C)(C)OC3`: “inactive”. Turning to `CC(C)OC(=O)C1=C2SCC(=O)N2C(N)=C(C#N)C1`, the AC50 is 2.51 µM (active).

For `Cc1cc(N2CCN(C)CC2)n2nc(-c3ccc(Cl)cc3)nc2n1`, the activity, negative = inhibition is 4.95% [at 11.4 µM] (inactive). As for `O=C(O)CNC(=O)c1ccccc1O`, the activity, negative = inhibition is 26.9% [at 11.4 µM] (inactive).

In the case of `CCCCC#Cc1ccccc1CC(=O)Nc1ccccc1`, the concentration at half-maximal activity (AC50) was 0.794 µM (active). On the same count and under the same terms, next, `COC(=O)[C@@]1(Cc2ccc(F)cc2)[C@H]2c3cc(C(=O)N4CCCC4)n(Cc4ccc(C)o4)c3C[C@H]2CN1C(=O)c1ccccc1`: 5.01 µM (active).

As for `Cn1nc(C(F)(F)F)c(/C=N/OCc2c(Cl)cccc2Cl)c1Cl`, the concentration at half-maximal activity (AC50) is 0.282 µM (active). On to `CCNc1ncc2nc(CCc3ccccc3)c(=O)n(CCC#N)c2n1`, for which the half-maximal activity concentration (AC50) was 15.8 µM (active). The same measure, in the same setting: under `COCC(=O)N1CCC2(CC1)CN(C(c1ccccc1)c1ccccc1)C2` stands “inactive”; under `c1ccc2c(N3CCNCC3)nc(-c3ccc4c(c3)OCO4)nc2c1`, “inactive”; under `Cc1ccc(NC(=O)C(C)N2C(=O)C3C4CC(C(Br)C4Br)C3C2=O)cc1` (stereo not given), 12.6 µM (active). For `CN(C)c1ncc2nc(-c3ccc(Cl)cc3)c(=O)n(Cc3ccc(F)cc3)c2n1`, the AC50 entry was “inactive”. The same measure, in the same setting: next, `Cc1ccc(-c2csc(NC(=S)NC(=O)/C=C/c3ccco3)n2)cc1`: “inactive”; `O=C(CCN1C(=O)c2cccc3cccc(c23)C1=O)N1CCN(Cc2ccc3c(c2)OCO3)CC1`: 1.58 µM (active); `Cc1ncc([N+](=O)[O-])n1CC(=O)NCc1ccccc1`: “inactive”. The same measure, in the same setting: under `COc1ccc(-n2nnnc2SCC(=O)Nc2ccccc2)cc1` stands 3.98 µM (active).

Consider `COc1ccccc1-c1nccc(NCc2cccc(C)c2)n1`, for which the AC50 is 10 µM (active). Same read-out and setting: next, `CCN(CC)S(=O)(=O)c1cc(C(=O)OC)ccc1Cl`: 11.2 µM (active); `CC(=O)NC(NC(C)=O)c1ccc(Br)cc1`: “inactive”. For `CCCn1cnc2c(SCc3ccc(Cl)cc3)nc(N)nc21`, the AC50 is 0.501 µM (active). Same read-out and setting: next, `COc1ccc(/C=C2\SC(=O)N(CCNC(=O)C3CC(=O)N(c4ccccc4)C3)C2=O)cc1` (stereo not given): 14.1 µM (active). On the same count and under the same terms, under `CCSc1nnc(NC(=O)C(C(F)(F)F)C(F)(F)F)s1` stands 20 µM (active); under `C=CCn1cc(Cl)c(=O)n(CC=C)c1=O`, “inactive”. Still for that read-out and setting: next, `COC(=O)N1CCC2(CC1)CN(c1ccc(-c3ccccc3)cc1)C2`: “inactive”.

Turning to `CCCCCCN1Cc2ccccc2C1`, the AC50 was 10 µM (active). Same read-out and setting: next, `CSc1ccccc1NC(=O)CSCc1ccc(C)cc1`: 1.78 µM (active). Turning to `O=C(Nc1ccccc1)N1CCC2(CC1)CCN(C(=O)c1cnccn1)CC2`, the AC50 entry was “inactive”. On the same count and under the same terms, under `COc1ccc(-c2cc(C3CCN(c4ccc(C(C)=O)cc4[N+](=O)[O-])CC3)[nH]n2)cc1` stands 2.24 µM (active).

Regarding `CCCCCc1nnc(NC(=O)C(=O)OCC)s1`, the AC50 result was “inactive”. Still for that read-out and setting: next, `CC(=O)NCCn1c(SCC(=O)NCc2ccco2)nc2ccccc2c1=O`: 1.12 µM (active).

Regarding `CC1(C)N=C(N)N=C(N)N1CCCCc1ccccc1`, the activity, negative = inhibition was 24% [at 11.4 µM] (inactive). Consider `CN(C1CCCCC1)S(=O)(=O)c1ccc(NC(=S)NC(=O)c2cccs2)cc1`, for which the concentration at half-maximal activity (AC50) is 3.55 µM (active). Consider `CC1CCN(CCc2nc3cc(NC(=O)NC4CCCCC4)ccc3n2C)CC1`, for which the AC50 result is “inactive”. On to `CSc1nc(Sc2cccc(Cl)c2)c2ccccc2n1`, for which the half-maximal activity concentration (AC50) was 6.31 µM (active).

`O=P(O)(CCP(=O)(O)c1ccccc1)c1ccccc1`: the activity, negative = inhibition is 2.23% [at 11.4 µM] (inactive).

Consider `CCCCOC(=O)Nc1ccccc1C(=O)OC`, for which the AC50 is 14.1 µM (active). The same measure, in the same setting: next, `CNC(=O)/C=C1\NC(C)(C)Cc2c1ccc1ccccc21`: 2.51 µM (active); `O=c1oc2c(Cl)cc(Cl)cc2cc1-c1nnc(Nc2ccccc2F)s1`: “inactive”. The same measure, in the same setting: under `COc1ccc2nc(NC(=O)C3CCN(S(=O)(=O)c4cccc5nsnc45)CC3)sc2c1` stands 1.41 µM (active); under `Cn1c(=O)c(-c2ccc(Cl)cc2)nc2cncnc21`, “inactive”; under `c1ccc(-c2cccc(N3CC4(CCNCC4)C3)c2)cc1`, “inactive”. Still for that read-out and setting: under `Cc1nc2c(C(=O)NCc3ccc4c(c3)OCO4)c[nH]n2c(=O)c1Cc1ccccc1F` stands 14.1 µM (active). As to `Cn1cccc1C(=O)N1CCC2(CC1)CN(c1ccccn1)C2`, the AC50 result was “inactive”. On the same count and under the same terms, under `Cc1ccc(C)c(CN2C(=O)C3CCCN3c3ccc(C#N)cc32)c1` (stereo not given) stands 3.16 µM (active); under `CC(C)NC[C@H](O)c1ccc2ccccc2c1`, “inactive”. Same read-out and setting: next, `CC(=O)OCc1c(C(F)(F)F)nn(C)c1Sc1ccccc1`: 0.891 µM (active); `Cc1[nH]n(-c2ccccc2)c(=O)c1CCOC(=O)c1cccc(C(F)(F)F)c1`: 3.55 µM (active). Still for that read-out and setting: next, `CN1CCN(c2ncc3nc(-c4cccs4)c(=O)n(CCc4ccccc4)c3n2)CC1`: “inactive”.

Turning to `CN(CCOc1ccc(C[C@H](Nc2ccccc2C(=O)c2ccccc2)C(=O)O)cc1)c1ccccn1`, the AC50 was 3.98 µM (active). Same read-out and setting: next, `CC(=O)NC1=NC(=O)CS1`: “inactive”. On to `CCOC(=O)N/N=C1/C[C@@H](O)[C@@H](O)[C@@H]2[C@@H]3C(=O)N(Cc4ccc5c(c4)OCO5)C(=O)[C@H]3CC[C@H]12`, for which the activity, negative = inhibition is -2.19% [at 11.4 µM] (inactive). With `Fc1ccc2c(c1)C(c1ccncc1)=NNC(c1ccc(Cl)cc1)=N2`, the AC50 is 0.224 µM (active). For `COC(=O)[C@@H]1C[C@H]1[C@@H](NC(=O)c1ccccc1)c1ccccc1`, the half-maximal activity concentration (AC50) is 1.26 µM (active). On the same count and under the same terms, next, `CCOC(=O)N1CCN(C(=O)CCn2nc(-c3ccccc3)ccc2=O)CC1`: “inactive”. `Cc1cc2ccc(OC(=O)c3ccc(N=C(N)N)cc3)cc2oc1=O`: the activity, negative = inhibition was 13.8% [at 11.4 µM] (inactive). As to `CCC(C)NC(=O)Cn1cnc2sc(C)cc2c1=O` (stereo not given), the AC50 entry is “inactive”. Regarding `COc1cccc(-c2cncnc2-n2ccnc2)c1`, the concentration at half-maximal activity (AC50) was 0.631 µM (active). The same measure, in the same setting: next, `c1csc(CNc2ncnc3ccc(-c4ccoc4)cc23)c1`: 6.31 µM (active).

As to `CC(C)(C)C(=O)NC(Nc1cccc2cccnc12)C(Cl)(Cl)Cl` (stereo not given), the AC50 is 0.794 µM (active).

Take `CCCC(=O)NCCc1c2n(c3ccc(OC)cc13)Cc1ccccc1-2`: the AC50 was 0.398 µM (active).

Values taken from PubChem BioAssay AID1851 (National Center for Advancing Translational Sciences (NCATS), 2009).
